UBC13 polyUb – human UBC13 polyubiquitination inhibition; P61088; UBC13 polyubiquitin chain formation, TR-FRET; inhibition, % at 20 µM; actives 0.47% (n = 330,000); AID 485273; in the data active means inhibition above about 45%, passing the limit was not always enough; inconclusive means no clear call, values can overlap the other calls
Target sequence (P61088 whole entry, looked up): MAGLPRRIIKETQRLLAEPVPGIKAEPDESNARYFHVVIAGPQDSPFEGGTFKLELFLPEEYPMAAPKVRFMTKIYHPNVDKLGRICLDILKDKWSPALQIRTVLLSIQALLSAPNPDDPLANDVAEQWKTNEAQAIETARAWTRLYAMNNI
GRIN3A LBD mod – NR3A (human) ligand-binding domain modulation; NR3A LBD differential scanning fluorimetry, Tm shift; 0% = protein alone, 100% = glycine-bound protein; Tm shift relative to glycine control, % at 25 µM; actives 2.5% (n = 340,000); AID 1259313;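 active means melting temperature shift of at least 10% of the positive control shift, at one fixed dose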
dFosB activator – enhances mouse delta FosB homodimer DNA binding; activation, % at 25 µM; P13346; actives 0.99% (n = 340,000); purified delta FosB, TAMRA-CDK5 oligo fluorescence polarization; percent of positive-control signal above neutral wells; AID 493131;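 active means mean activation above about 17%, with every replicate also reaching it, limit read from the data, passing the limit was not always enough; inconclusive means only one of the two conditions met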
Target sequence (P13346 whole entry, looked up): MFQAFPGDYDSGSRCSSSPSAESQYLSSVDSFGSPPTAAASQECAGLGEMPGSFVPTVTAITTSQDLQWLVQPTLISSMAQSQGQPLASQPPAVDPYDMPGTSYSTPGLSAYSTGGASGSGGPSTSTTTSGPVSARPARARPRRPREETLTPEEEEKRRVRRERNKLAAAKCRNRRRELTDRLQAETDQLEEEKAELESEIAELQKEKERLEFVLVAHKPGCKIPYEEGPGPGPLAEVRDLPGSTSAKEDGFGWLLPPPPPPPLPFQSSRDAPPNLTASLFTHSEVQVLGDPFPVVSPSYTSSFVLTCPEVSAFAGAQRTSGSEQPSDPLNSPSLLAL
Yeast superoxide – lowers age-related superoxide in aged yeast cells; S. cerevisiae aged cells, superoxide DHE fluorescence; hits give low values; superoxide response (% of plate mean), % at 10 µM; actives 0.18% (n = 330,000);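 active means superoxide response under a set limit, about three screen SD below normal, cut at about 65% in these data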;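 further: yeast aged for seven days with compound at 30 °C before DHE staining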
NALP1 yeast inh – blocks the NALP1 inflammasome reconstituted in yeast | S. cerevisiae NALP1/ASC/caspase-1 growth, X-gal OD620, 72 h | inhibition, % at 10 µM | actives 0.61% (n = 280,000); in the data active means inhibition mostly above about 24%, no sharp cut-off; inactive means mostly below about 32%
Numbers stand for hits. Sampled rows, rich in hits. Any-hit rate of the full collection: about 4.3%.

How did C/C(=N\NC(=O)c1ccc(NS(=O)(=O)c2cccs2)cc1)c1ccc(C(C)(C)C)cc1 do in these assays?
UBC13 polyUb: inactive; GRIN3A LBD mod: 15; dFosB activator: inactive; Yeast superoxide: inactive; NALP1 yeast inh: inactive

Results for Cc1ccc(S(=O)(=O)NCCc2nnc3ccc(SCC(=O)Nc4nc(C)cs4)nn23)cc1 ?
UBC13 polyUb: inactive; GRIN3A LBD mod: inactive; dFosB activator: inactive; Yeast superoxide: inactive; NALP1 yeast inh: inactive

What do the screens show for `COc1ccc(OC)c(NC(=O)C23CCC(C)(C(=O)C2)C3(C)C)c1` (stereo unspecified)?
UBC13 polyUb: inactive; GRIN3A LBD mod: 11; dFosB activator: inactive; Yeast superoxide: inactive; NALP1 yeast inh: inactive

How did Nc1ccc2nc(SCC(=O)N3CCOCC3)sc2c1 do in these assays?
UBC13 polyUb: inactive; GRIN3A LBD mod: inactive; dFosB activator: inactive; Yeast superoxide: inactive; NALP1 yeast inh: 39.6

How did COc1cccc(CNC(=O)CSc2nnc3c(n2)[nH]c2ccccc23)c1 do in these assays?
UBC13 polyUb: inactive; GRIN3A LBD mod: inactive; dFosB activator: inactive; Yeast superoxide: inactive; NALP1 yeast inh: inactive

How did COC(=O)c1nn(-c2ccccc2)c2nnc(Cc3ccc(C)cc3)c(=O)n12 do in these assays?
UBC13 polyUb: inactive; GRIN3A LBD mod: inactive; dFosB activator: inactive; Yeast superoxide: inactive; NALP1 yeast inh: inactive

Results for Cc1ccc(S(=O)(=O)N(Cc2ccccc2)Cc2ccco2)cc1 ?
UBC13 polyUb: inactive; GRIN3A LBD mod: inactive; dFosB activator: inactive; Yeast superoxide: inactive; NALP1 yeast inh: inactive

How did O=C(CN1C(=O)NC(Cc2c[nH]c3ccccc23)C1=O)Nc1ccc(Br)cc1F (stereo unspecified) do in these assays?
UBC13 polyUb: inactive; GRIN3A LBD mod: 12.4; dFosB activator: inactive; Yeast superoxide: inactive

Results for CCN(CC)S(=O)(=O)c1ccc(Cl)c(NC(=S)NC(=O)C2CCCC2)c1 ?
UBC13 polyUb: inactive; GRIN3A LBD mod: inactive; dFosB activator: inactive; Yeast superoxide: inactive

How did Cc1ccc(-c2[nH]ncc2C(=O)c2cccc(F)c2)c(O)c1 do in these assays?
UBC13 polyUb: inactive; GRIN3A LBD mod: inactive; dFosB activator: inactive; Yeast superoxide: inactive; NALP1 yeast inh: inactive

Results for Cc1ccc2nc(-c3ccc(NC(=O)C(C)Sc4nncs4)cc3)sc2c1 (stereo unspecified) ?
UBC13 polyUb: inactive; GRIN3A LBD mod: 14; dFosB activator: inactive; Yeast superoxide: inactive

Results for COc1ccc(NC(=O)CC2(CC(=O)N3CCOCC3)CCCC2)cc1Cl ?
UBC13 polyUb: inactive; GRIN3A LBD mod: inactive; dFosB activator: inactive; Yeast superoxide: inactive

What do the screens show for `Cc1nn(CC(=O)NNC(=O)c2cccc(Br)c2)c(C)c1[N+](=O)[O-]`?
UBC13 polyUb: inactive; GRIN3A LBD mod: inactive; dFosB activator: inactive; Yeast superoxide: inactive; NALP1 yeast inh: inactive

What do the screens show for `COc1ccccc1C(=O)C1CCCN(C(=O)c2cnn(C(C)C)c2)C1` (stereo unspecified)?
UBC13 polyUb: inactive; GRIN3A LBD mod: inactive; dFosB activator: inactive; Yeast superoxide: inactive; NALP1 yeast inh: inactive

How did Cc1n[nH]c(C)c1CCNC(=O)C1CCC(=O)N(Cc2ccccc2F)C1 (stereo unspecified) do in these assays?
UBC13 polyUb: inactive; GRIN3A LBD mod: inactive; dFosB activator: inactive; Yeast superoxide: inactive; NALP1 yeast inh: inactive

What do the screens show for `CCOC(=O)c1ccc(Nc2cc(C)nc(-c3ccccc3)n2)cc1`?
UBC13 polyUb: inactive; GRIN3A LBD mod: 10; dFosB activator: inactive; Yeast superoxide: inactive; NALP1 yeast inh: inactive

What do the screens show for `O=C(N/N=C/c1c[nH]c2ccccc12)c1cc(-c2ccc(-c3ccccc3)cc2)n[nH]1`?
UBC13 polyUb: inactive; GRIN3A LBD mod: 20; dFosB activator: inactive; Yeast superoxide: inactive; NALP1 yeast inh: inactive

What do the screens show for `Cc1ccc(-n2ncc3c(NCc4ccccc4)ncnc32)cc1`?
UBC13 polyUb: inactive; GRIN3A LBD mod: inactive; dFosB activator: inactive; Yeast superoxide: inactive; NALP1 yeast inh: 41

How did CCOC(=O)C1=NNC2C(=O)N(Cc3ccccc3)C(=O)C12 (stereo unspecified) do in these assays?
UBC13 polyUb: inactive; GRIN3A LBD mod: inactive; dFosB activator: inactive; Yeast superoxide: inactive

How did O=C(NN=C1c2ccccc2-c2ccccc21)c1cccc(Br)c1 do in these assays?
UBC13 polyUb: inactive; GRIN3A LBD mod: inactive; dFosB activator: inactive; Yeast superoxide: inactive; NALP1 yeast inh: inactive

How did CSc1cccc(NC(=O)c2cccc3cccnc23)c1 do in these assays?
UBC13 polyUb: inactive; GRIN3A LBD mod: inactive; dFosB activator: inactive; Yeast superoxide: inactive; NALP1 yeast inh: inactive

How did COc1ccc(-c2cc(-c3ccc(Cl)cc3)n[nH]2)c(O)c1 do in these assays?
UBC13 polyUb: inactive; GRIN3A LBD mod: 49; dFosB activator: inactive; Yeast superoxide: inactive; NALP1 yeast inh: inactive

Results for Cc1cc(NC(=O)Nc2cccc(Cl)c2)n(-c2ccccn2)n1 ?
UBC13 polyUb: inactive; GRIN3A LBD mod: 33; dFosB activator: inactive; Yeast superoxide: inactive; NALP1 yeast inh: inactive

Results for Cc1ccc(OCC(=O)N/N=C/c2cccc3cccnc23)cc1 ?
UBC13 polyUb: inactive; GRIN3A LBD mod: inactive; dFosB activator: inactive; Yeast superoxide: inactive; NALP1 yeast inh: inactive

How did Cc1cc(NC(=O)CCN2C(=O)/C(=C\c3ccccc3)SC2=S)no1 do in these assays?
UBC13 polyUb: inactive; GRIN3A LBD mod: inactive; dFosB activator: 40; Yeast superoxide: inactive; NALP1 yeast inh: inactive

Results for O=c1cc(-c2ccccc2)c2ccc(O)cc2o1 ?
UBC13 polyUb: inactive; GRIN3A LBD mod: 10.9; dFosB activator: inactive; Yeast superoxide: inactive

What do the screens show for `Fc1ccc(Nc2nc3ccccc3s2)cc1`?
UBC13 polyUb: inactive; GRIN3A LBD mod: 19.5; dFosB activator: inactive; Yeast superoxide: inactive; NALP1 yeast inh: inactive

What do the screens show for `CSc1ncc(Cl)c(C(=O)Nc2ccccc2[N+](=O)[O-])n1`?
UBC13 polyUb: inactive; GRIN3A LBD mod: inactive; dFosB activator: inactive; Yeast superoxide: inactive; NALP1 yeast inh: inactive

How did COC(=O)c1cccc(Nc2nc(-c3cccnc3)nc3ccccc23)c1 do in these assays?
UBC13 polyUb: inactive; GRIN3A LBD mod: inactive; dFosB activator: inactive; Yeast superoxide: inactive; NALP1 yeast inh: inactive

What do the screens show for `COC(=O)/C=C1/SC(=Nc2ccc(Cl)c(Cl)c2)NC1=O`?
UBC13 polyUb: inactive; GRIN3A LBD mod: 18; Yeast superoxide: inactive; NALP1 yeast inh: inactive

How did Nc1nc2c(c(=O)[nH]1)C(c1ccccc1)C1=C(N2)c2ccccc2C1=O (stereo unspecified) do in these assays?
UBC13 polyUb: inactive; GRIN3A LBD mod: inactive; dFosB activator: inactive; Yeast superoxide: inactive

How did COc1ccc(-c2nc(SCC(=O)Nc3nccs3)c(-c3ccc(Cl)cc3)[nH]2)cc1 do in these assays?
UBC13 polyUb: inactive; GRIN3A LBD mod: 15.1; dFosB activator: inactive; Yeast superoxide: inactive; NALP1 yeast inh: inactive

What do the screens show for `Cc1ccc(C(=O)O)cc1NCc1ccncc1`?
UBC13 polyUb: inactive; GRIN3A LBD mod: inactive; dFosB activator: inactive; Yeast superoxide: inactive; NALP1 yeast inh: inactive
